Compound activity as filed in PubChem BioAssay.
Compounds with a hit are over-represented: about 11% of the library has one in this group of screens.
IMPase cell inh: qHTS Assay for Identifying the Cell-Membrane Permeable IMPase Inhibitors. CHO-M1 cells, IP1 accumulation, HTRF TR-FRET ratio. inhibition (IP1 accumulation), % at 46.1 µM. AID 901, 2007. 120,000 tested, under 10 active; active = well fitted curve in the direction sought with a large enough effect in the signal ratio, not every such curve was filed as active; inconclusive = small, poorly fitted or top-dose-only effect, or a change in a side signal; inactive = no such curve, though single readings can be large or run the other way; the % refers to the signal ratio;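 note: cells stimulated with carbachol in lithium chloride buffer; plate controls were DMSO basal wells for no effect and reference inhibitor wells for full effect; higher means more IMPase inhibition seen as more IP1 and lower FRET ratio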
Target sequence (P97697 whole entry, looked up): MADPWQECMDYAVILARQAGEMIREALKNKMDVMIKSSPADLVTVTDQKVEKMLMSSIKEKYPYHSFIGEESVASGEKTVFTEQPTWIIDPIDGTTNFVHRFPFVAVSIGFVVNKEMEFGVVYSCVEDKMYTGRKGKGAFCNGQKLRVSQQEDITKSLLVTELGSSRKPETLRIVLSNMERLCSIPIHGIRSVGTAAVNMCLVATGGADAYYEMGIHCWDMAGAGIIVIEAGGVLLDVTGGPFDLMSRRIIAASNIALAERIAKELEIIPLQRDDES
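The IP-One HTRF competitive assay in carbachol-stimulated CHO-M1 cells quantifies cellular IP1. Compounds spanned up to 46 uM final, and activity is expressed as AC50 from concentration-response fits of the ratio and donor data.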
IMPase Li inh: qHTS Assay for Identifying the Cell-Membrane Permeable IMPase Inhibitors: Potentiation with Lithium. AID 1457, 2008. CHO-M1 cells, IP1 TR-FRET (IP-One), carbachol + lithium. Potency, µM (titrated, usually from 59.4 µM), for the others: at the top dose activity, negative = IMPase inhibition, most hits filed as inhibitors. 210,000 tested, 0.35% active;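 note: IP1 builds up when IMPase is blocked and the TR-FRET signal falls; potency is the fitted concentration of half-maximal effect; plate controls were basal vehicle for no effect and high inhibitor control for full effect; nearly all actives have a fitted effect of over 50% in size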
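Concentration–response in CHO-M1 cells, lithium-potentiated; 30 min at 37C. IP1 detected by competitive TR-FRET after 10 min lysis at RT. Hill-fitted AC50.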
HPGD block: qHTS Assay for Inhibitors of HPGD (15-Hydroxyprostaglandin Dehydrogenase). 15-hydroxyprostaglandin dehydrogenase [NAD(+)] (Homo sapiens), P15428. purified HPGD, NADH fluorescence kinetic, PGE2 substrate. Potency, µM, without a hit: at the highest dose activity change, negative = inhibition, most hits filed as inhibitors. 150,000 tested, 4.3% active; active = well fitted inhibition curve with a large enough effect, not every such curve was filed as active; inconclusive = small, poorly fitted or top-dose-only effect, or another doubt; inactive = no such curve, though single readings can be large or run the other way; note: potency is the fitted concentration of half-maximal effect
Target sequence (P15428 whole entry, looked up): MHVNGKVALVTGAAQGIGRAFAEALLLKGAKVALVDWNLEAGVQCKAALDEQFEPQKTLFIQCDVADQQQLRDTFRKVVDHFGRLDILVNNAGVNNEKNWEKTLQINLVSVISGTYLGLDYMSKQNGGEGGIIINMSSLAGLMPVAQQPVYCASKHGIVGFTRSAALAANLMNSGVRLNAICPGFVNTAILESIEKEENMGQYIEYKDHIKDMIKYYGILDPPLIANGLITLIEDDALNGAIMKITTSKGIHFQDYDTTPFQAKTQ
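20 nM HPGD preincubated 15 min at room temperature with compound in 50 mM Tris-HCl pH 8, 0.01% Tween 20. Started with 1 mM NAD+ and 30 uM prostaglandin E2; NADH fluorescence (360/450 nm) read 5 times over 30-s intervals, last minus first.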
PNC inhibitor: High Content Assay for Compounds that inhibit the Assembly of the Perinucleolar Compartment; activity change (PNC), negative = inhibition, % at 10 µM; 140,000 tested, 3.1% active; PC3M PTB-GFP, PNC prevalence imaging, 16 h; active compounds read low;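 active = readout at or below -70, meaning at least 70% loss of cells showing the perinucleolar compartment, a nuclear body marking cancer cells; inconclusive = readout between -30 and a set limit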;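 note: plate controls were DMSO wells for no effect and camptothecin positive control wells for full effect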
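PC3M cells stably expressing PTB-GFP, 750–1000 cells/well, treated 16 h at 37 °C with compound (23 nl of library stock), in duplicate. After paraformaldehyde fixation and Hoechst stain, imaged at 20x; PNC prevalence scored by image analysis.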
ALDH1A1 inh: qHTS Assay for Inhibitors of Aldehyde Dehydrogenase 1 (ALDH1A1); Aldehyde dehydrogenase 1A1 (Homo sapiens), P00352; Purified ALDH1A1, NADH fluorescence, propionaldehyde substrate; Potency, µM (series often up to 75.3 µM), without a hit: at the highest dose activity, negative = inhibition, actives largely listed as inhibitors; 220,000 tested, 7.3% active; active = well fitted inhibition curve with a large enough effect, not every such curve was filed as active; inconclusive = small, poorly fitted or top-dose-only effect, or another doubt; inactive = no such curve, though single readings can be large or run the other way;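 note: potency is the fitted concentration of half-maximal effect; plate controls were no enzyme wells and a reference inhibitor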
12-hLO inh: qHTS Assay for Inhibitors of 12-hLO (12-human lipoxygenase) | 150,000 tested, 0.12% active | Polyunsaturated fatty acid lipoxygenase ALOX12 (Homo sapiens), P18054 | AID 1452, 2008 | purified 12-hLO, xylenol orange hydroperoxide absorbance | Potency, µM (top dose mostly 57.1 µM), inactives show top-dose activity change, negative = inhibition, most hits filed as inhibitors; note: potency is the fitted concentration of half-maximal effect; nearly all actives have a fitted effect of over 55% in size
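Hydroperoxide output read as Fe(III)-xylenol orange absorbance, 573-to-405 nm ratio, after 30 min reaction with 40 uM arachidonic acid. Enzyme: 150 nM purified human 12hLO, 15 min compound preincubation; 25 mM Hepes pH 7.0, room temperature.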
An asterisk follows results filed as active; ? = inconclusive; nt = no result shown; [ ] = remark or other dose. Unless noted, calls come from the whole dose curve; as a rule, active = well fitted curve in the direction sought with a large enough effect; inconclusive = small, poorly fitted or top-dose-only effect, or another doubt; inactive = no such curve, though single readings can be large; an effect the other way counts as inactive or inconclusive. Unless noted, % is set by controls: 0 for no effect and ±100 for the full control effect.

SMILES | IMPase cell inh | IMPase Li inh | HPGD block | PNC inhibitor | ALDH1A1 inh | 12-hLO inh
O=C(O)[C@H](/C=C\c1ccccc1)c1ccccc1 | nt | -7% | -10% | nt | -3%[13.5 µM] | -3%[11.4 µM]
O=C(c1ccc(S(=O)(=O)N2CCCCC2)cc1)N1CCc2ccccc2C1 | nt | 9% | nt | nt | ? | nt
Clc1cccc(Nc2nc(-c3ccncc3)cs2)c1 | nt | 13% | nt | nt | -2% | nt
CCc1cc2c(=O)n(Cc3ccccc3)c(SC3CCOC3=O)nc2s1 (stereo not drawn) | nt | 13% | nt | nt | 2.8µM* | nt
CN(Cc1ccco1)C(=O)C1CCC(=O)N1Cc1ccc(F)cc1 (stereo not drawn) | -2 | -9%[38.3 µM] | 0% | 18 | 5% | 2%
CCOc1ccc(Nc2cc(C)c(C#N)c3nc4ccccc4n23)cc1 | 3 | nt | nt | nt | nt | nt
O=[N+]([O-])c1cc(S(=O)(=O)N2CCCC2)ccc1N/N=C/c1cccnc1 | nt | 1% | -4% | 70 | 4% | 1%
C=CCn1c(-c2cccc(S(=O)(=O)N(CC)CC)c2)n[nH]c1=S | nt | -18% | nt | nt | 2.2µM* | nt
CC(=O)N1CCC2(CCN(Cc3nccs3)CC2)CC1 | nt | 8% | -5% | nt | 1% | -1%
COc1ccc(N2CCN(C3(c4ccccc4)C(=O)c4ccccc4C3=O)CC2)cc1 | 6 | nt | nt | nt | nt | nt
Cc1nc2cnc(N3CCNCC3)nc2n(-c2ccccc2)c1=O | nt | -5% | ? | nt | ? | 3%
CCCCC(=O)NNC(=S)NC(=O)c1cccc([N+](=O)[O-])c1 | 1 | 24%[38.3 µM] | 8.9µM* | 5 | 1.8µM* | ?
CC(=O)N[C@H]1C(O[C@@H]2O[C@H](C[C@@H](O)[C@H]3O[C@@H](N4CCC(=O)NC4=O)[C@H](O)[C@@H]3O)[C@H](O)[C@H](O)[C@H]2NC(=O)/C=C/CCCCCCCCCCC(C)C)OC(CO)[C@@H](O)[C@@H]1O (stereo partly drawn) | nt | 8% | -3% | nt | -4% | -3%[0.00818 µM]
COc1ccc(C(=O)NC(=S)Nc2cccc(NC(=O)c3ccco3)c2)cc1[N+](=O)[O-] | ? | 8% | -8% | -6 | 3.5µM* | 1%
COC(=O)[C@H]1C[C@@H]1[C@H](N)c1ccccc1 | nt | -13% | -11% | nt | -1% | -3%
CC/C=C\C[C@H]1C(=O)CC[C@@H]1CC(=O)O | -1 | 13% | 2% | nt | -4% | -1%
CCN(CC)C(=O)CN(C#N)c1nc(C)cc(C)n1 | -10 | -4% | -5% | -3 | 7% | 1%
C/C(=N/NC(=O)CNc1ccc(C)cc1)c1ccc(Br)s1 | 3 | 41%[38.3 µM] | -19% | -23 | 14µM* | -3%
O=C(CN1CCN(c2ncccn2)CC1)Nc1ccccc1-n1cccc1 | 10 | 15%[38.3 µM] | -14% | 84 | 14µM* | 1%
Cn1cccc1CC(=O)N/N=C\c1cccs1 | 7 | 3%[38.3 µM] | ? | 9 | -9% | -11%
C=CCNC(=S)/C(=C(\[O-])c1ccc(Cl)cc1)[n+]1ccccc1 | nt | nt | nt | nt | 14µM* | nt
O=c1c(-c2cccc(Cl)c2)nc2cncnc2n1C1CC1 | nt | -3% | nt | nt | 14% | nt
COc1cc2nc3c(c([Si](C)(C)C(C)(C)C)c2cc1OC)Cn1c-3cccc1=O | nt | -10% | ? | nt | ? | -9%
CN(C)CCCN(C(=O)c1ccc2c(c1)CCCC2)c1nc2ccc(Cl)cc2s1 | -8 | 25% | -17% | 28 | 14µM* | -1%
Cn1nc(C(C)(C)C)cc1C(=O)Nc1nc2c(s1)C(=O)CC(C)(C)C2 | ? | -21%[38.3 µM] | -11% | 7 | 14µM* | -7%
SMILES | IMPase cell inh | IMPase Li inh | HPGD block | PNC inhibitor | ALDH1A1 inh | 12-hLO inh
CCC(C)/C(C)=N/NC(=O)c1cn(-c2ccccc2)nc1-c1ccccc1 (stereo not drawn) | nt | -3% | 0% | 27 | 6.3µM* | 2%
Cc1sc(NC(=S)NC(=O)CCc2ccccc2)c(C(N)=O)c1C | nt | 11µM* | -15% | -121* | ? | -7%
Clc1cccc(Oc2ncccn2)c1 | nt | 3% | -11% | -83* | 3% | -2%
CCOC(=O)c1c(NC(=O)CSc2nnc(-c3cccnc3)o2)sc(C(C)=O)c1C | -29 | -3%[38.3 µM] | ? | 9 | -2% | -7%
COc1ccccc1N1CCN(CC(=O)Nc2ccc(Cl)c(C(F)(F)F)c2)CC1 | -10 | 16% | -24% | 117 | ? | -3%
CCCCC1=C(C(=O)OCC)C(C(=O)OCC)Oc2ccccc21 (stereo not drawn) | nt | 10% | -14% | nt | 9% | -2%[0.00818 µM]
CCCC1(C)Nc2ccccc2-c2nc3ccccc3n21 (stereo not drawn) | -14 | -7%[38.3 µM] | ? | -82* | ? | -7%
CCOC(=O)N1CCc2c(sc(NC(=O)c3ccc(Cl)s3)c2C(N)=O)C1 | 12 | 10% | 32µM* | 38 | 19µM* | -3%
COc1cccc(Nc2ccc(C(=O)O)cc2[N+](=O)[O-])c1 | 10 | -3% | 28µM* | -6 | -9% | -3%
C=C(C)CSc1nc2sc3c(c2c(=O)n1-c1ccccc1)CCC(C)C3 (stereo not drawn) | -5 | nt | nt | nt | nt | nt
CCCc1cc(C(=O)N/N=C/c2ccc(CC)s2)c2ccccc2n1 | 3 | 3%[38.3 µM] | -14% | 59 | -4% | 5%
CCCCn1c(=O)c(-[n+]2ccccc2)c([O-])c2ccccc21 | 6 | 0%[38.3 µM] | -11% | -21 | 14µM* | 5%
Cc1ccc(NC(=S)/N=C(\N)Nc2nc(C)c3ccccc3n2)cc1C | -3 | ? | -27% | -6 | 4% | 5.6µM*
COCCCn1c(-c2ccc(S(=O)(=O)N3CCOCC3)cc2)csc1=Nc1ccccc1 | -13 | 10µM* | ? | 5 | 14µM* | 4%
CCN(CC)S(=O)(=O)c1ccc(N2CCOCC2)c(NC(=O)c2cc(-c3ccccn3)nc3ccccc23)c1 | nt | -3% | nt | nt | 3.5µM* | nt
O=C(C1CCC1)N1CCc2cc(S(=O)(=O)NC3CCCC3)ccc21 | 5 | -14%[38.3 µM] | 10µM* | 43 | -9% | 2%
COc1ccc(CC2NCCC3(O)CCCCC23)cc1 (stereo not drawn) | 4 | -7%[38.3 µM] | -19% | -7 | 16µM* | -3%
NC(=O)c1c(NC(=O)CN2C(=O)CCC2=O)sc2c1CCCCC2 | ? | 21%[38.3 µM] | ? | -29 | 14µM* | -2%
CCOc1ccc(C(c2c(C)[nH]n(-c3ccccc3)c2=O)c2c(C)[nH]n(-c3ccccc3)c2=O)cc1OC | -1 | nt | nt | nt | nt | nt
O=c1[nH]c2ccc(N=Cc3c(O)ccc4cc(Br)ccc34)cc2[nH]1 | nt | -5% | -24% | 79 | 1µM* | -4%
COc1cc(OC)cc(C(=O)NC(=S)Nc2ccc(N3CCCC3)cc2)c1 | nt | 8% | -11% | ? | 11µM* | -23%
N#Cc1c(NC(=O)Cn2c(=O)oc3ccccc32)oc(-c2ccccc2)c1-c1ccccc1 | 7 | 16%[38.3 µM] | ? | 28 | 13µM* | -9%
Nc1nc2ccccc2n1C(=O)CCc1ccccc1 | -7 | 12%[38.3 µM] | 4% | -87* | 7% | 5%
O=C(NCCO)C(=O)NCC1OCCCN1S(=O)(=O)c1cccs1 (stereo not drawn) | nt | -7% | -4% | -80* | 18µM* | -1%
